Measurements published in PubChem BioAssay (Tox21).
Values joined by “and” are separate entries in the source; they are usually repeats but may differ in a detail not shown here. Identical values can stand only once. Records with an inconclusive call do not appear. Where a call stands in place of a potency, no number is given. The source holds several records for some structures; these can differ, active in one and inactive in another. Active and inactive are the calls of the source. Unless noted, the call rests on the fitted dose curve; in most records, active means well fitted curve in the direction sought with a large enough effect in the repeat runs; inconclusive means weak or mixed curves; inactive means no such curve, though single readings can be large; an effect the other way counts as inactive or inconclusive.

Experiments:
[1] = qHTS assay to identify small molecule that activate the aryl hydrocarbon receptor (AhR) signaling pathway - cell viability counter screen (AID 743086); further: nearly all actives have a fitted effect of over 45% in size; further: potency means the concentration at half of the fitted maximal effect
Procedure, shortened: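 Cytotoxicity counter screen: CellTiter-Fluor signal (30 min, 37 C) in 4000 HepG2 cells/well carrying the DRE-luciferase reporter, following 24 h compound exposure at 37 C.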

[2] = qHTS assay to identify small molecule antagonists of the peroxisome proliferator-activated receptor gamma (PPARg) signaling pathway - cell viability counter screen (AID 743194); further: nearly all actives have a fitted effect of over 55% in size; further: potency means the concentration at half of the fitted maximal effect
Procedure, shortened: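 Viability was measured as CellTiter-Glo luminescence in GeneBLAzer PPARg UAS-bla HEK293H cells. These cells had been exposed 17 h at 37 C to compounds together with rosiglitazone at 50 nM final, with the beta-lactamase readout taken in the same wells.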

[3] = qHTS assay for small molecule agonists of the antioxidant response element (ARE) signaling pathway - cell viability counter screen (AID 743203; calls by dose curve; further: nearly all actives have a fitted effect of over 55% in size; further: potency means the concentration at half of the fitted maximal effect)
Procedure, shortened: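 Parallel cytotoxicity read-out for the ARE-bla screen: HepG2 reporter cells, 16 hrs with compounds, then CellTiter-Glo luminescence.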

[4] = qHTS assay for small molecule activators of the heat shock response signaling pathway - cell viability counter screen (AID 743209); further: nearly all actives have a fitted effect of over 50% in size; further: potency means the concentration at half of the fitted maximal effect
Procedure, shortened: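 To flag cytotoxic compounds, HSE-bla HeLa cells plated at 1500 cells/well were dosed for 5 h at 37 C, followed by the reporter FRET read and then CellTiter-Glo, with luminescence recorded 30 min after reagent addition.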

[5] = qHTS assay for small molecule activators of the heat shock response signaling pathway (AID 743210; active means well fitted activation curve with a large enough effect in the signal ratio in the repeat runs, with a control signal flat, not every such curve was filed as active; the % refers to the signal ratio;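 further: HeLa cells with beta-lactamase reporter driven by heat shock elements; series mostly up to about 63 µM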)
Procedure, shortened: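 Fluorescence from a cleaved B/G FRET substrate (2.5 h, room temp) reports HSE-driven beta-lactamase in HeLa cells treated 5 h at 37 C with DMSO-dissolved compounds.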

[6] = qHTS assay to identify aromatase inhibitors - cell viability counter screen (AID 743084);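 further: cells stimulated with testosterone during compound exposure; nearly all actives have a fitted effect of over 55% in size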
[7] = molecular target: Peroxisome proliferator-activated receptor gamma (Homo sapiens) (UniProt P37231); assay: qHTS assay to identify small molecule agonists of the peroxisome proliferator-activated receptor gamma (PPARg) signaling pathway (AID 743094; active means well fitted activation curve with a large enough effect in the signal ratio in the repeat runs, not every such curve was filed as active; the % refers to the signal ratio)
Peroxisome proliferator-activated receptor gamma (Homo sapiens), sequence (P37231 whole entry, looked up): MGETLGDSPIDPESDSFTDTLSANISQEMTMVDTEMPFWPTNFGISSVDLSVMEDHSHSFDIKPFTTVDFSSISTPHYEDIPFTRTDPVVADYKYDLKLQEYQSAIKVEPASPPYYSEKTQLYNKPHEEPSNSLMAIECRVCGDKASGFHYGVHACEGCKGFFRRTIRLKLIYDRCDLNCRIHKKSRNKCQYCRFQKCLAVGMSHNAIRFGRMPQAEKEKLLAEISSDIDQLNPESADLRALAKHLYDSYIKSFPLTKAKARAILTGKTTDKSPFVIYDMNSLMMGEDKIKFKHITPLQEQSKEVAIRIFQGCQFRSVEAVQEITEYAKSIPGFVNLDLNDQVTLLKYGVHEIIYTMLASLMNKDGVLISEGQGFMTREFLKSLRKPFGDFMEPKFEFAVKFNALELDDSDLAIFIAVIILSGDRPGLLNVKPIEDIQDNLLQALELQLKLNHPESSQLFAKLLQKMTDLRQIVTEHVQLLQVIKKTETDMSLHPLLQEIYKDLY
Procedure, shortened: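 Fluorescence-based beta-lactamase readout in HEK293H PPARg UAS-bla cells after 17 h compound exposure (37C) and 1 h B/G FRET substrate incubation at room temperature.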

[8] = molecular target: Peroxisome proliferator-activated receptor gamma (Homo sapiens) (UniProt P37231); assay: qHTS assay to identify small molecule antagonists of the peroxisome proliferator-activated receptor gamma (PPARg) signaling pathway (AID 743191; calls by dose curve; further: nearly all actives have a fitted effect of over 30% in size; further: potency means the concentration at half of the fitted maximal effect)
Procedure, shortened: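 Beta-lactamase reporter under UAS control in HEK293H PPARg-bla cells; compound treatment 17 h at 37C. Read-out: fluorescence intensity after 1 h room-temperature incubation with LiveBLAzer B/G FRET substrate.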

[9] = qHTS assay for small molecule agonists of the antioxidant response element (ARE) signaling pathway (AID 743202; active means well fitted activation curve with a large enough effect in the signal ratio in the repeat runs, not every such curve was filed as active; the % refers to the signal ratio; further: potency means the concentration at half of the fitted maximal effect)
Procedure, shortened: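 Beta-lactamase reporter activity, read as fluorescence intensity, reflects ARE/Nrf2 pathway induction in HepG2 cells after 16 h compound exposure at 37 C; substrate loading was 2 h at room temperature.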

[10] = molecular target: Aryl hydrocarbon receptor (Homo sapiens) (UniProt P35869); assay: qHTS assay to identify small molecule that activate the aryl hydrocarbon receptor (AhR) signaling pathway (AID 743085);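 further: HG2L7.5c1 human HepG2 liver cells with stably integrated DRE-driven firefly reporter; series mostly up to about 70 µM; nearly all actives have a fitted effect of over 15% in size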
Aryl hydrocarbon receptor (Homo sapiens), sequence (P35869 whole entry, looked up): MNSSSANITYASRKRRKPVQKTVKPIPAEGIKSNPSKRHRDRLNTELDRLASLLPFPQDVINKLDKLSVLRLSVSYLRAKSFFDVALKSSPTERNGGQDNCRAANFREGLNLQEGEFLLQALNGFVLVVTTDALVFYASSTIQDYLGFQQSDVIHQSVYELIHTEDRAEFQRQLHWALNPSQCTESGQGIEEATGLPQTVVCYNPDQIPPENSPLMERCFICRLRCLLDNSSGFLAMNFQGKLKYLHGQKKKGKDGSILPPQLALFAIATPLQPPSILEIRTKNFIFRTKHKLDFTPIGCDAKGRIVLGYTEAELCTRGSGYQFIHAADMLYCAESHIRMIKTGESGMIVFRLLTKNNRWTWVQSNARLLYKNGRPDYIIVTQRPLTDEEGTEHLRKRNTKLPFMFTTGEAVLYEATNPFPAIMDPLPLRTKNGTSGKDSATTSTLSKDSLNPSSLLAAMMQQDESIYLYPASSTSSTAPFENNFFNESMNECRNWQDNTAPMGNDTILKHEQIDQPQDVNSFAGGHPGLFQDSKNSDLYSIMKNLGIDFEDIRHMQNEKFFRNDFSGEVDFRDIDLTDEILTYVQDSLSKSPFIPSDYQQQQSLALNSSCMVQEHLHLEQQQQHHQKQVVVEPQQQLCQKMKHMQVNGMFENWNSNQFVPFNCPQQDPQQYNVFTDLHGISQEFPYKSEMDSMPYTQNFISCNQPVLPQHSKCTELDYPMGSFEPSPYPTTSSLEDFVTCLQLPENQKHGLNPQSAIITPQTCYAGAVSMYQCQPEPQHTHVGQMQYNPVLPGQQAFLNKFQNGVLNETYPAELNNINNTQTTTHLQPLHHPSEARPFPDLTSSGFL
Procedure, shortened: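 AhR agonist activity is inferred from enhanced light output of a DRE-controlled firefly luciferase reporter in HepG2 cells, measured with ONE-Glo following 24 h treatment at 37C.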

SMILES	Potency [1]	Potency [2]	Potency [3]	Potency [4]	outcome [5]	Potency [6]	outcome [7]	Potency [8]	Potency [9]	Potency [10]
CCCCCCCCCCC=CC1CC(=O)OC1=O (stereo unspecified)	inactive	inactive	inactive	inactive	inactive					
C[C@@H](O)[C@H]1C(=O)N2C(C(=O)O)=C(S[C@@H]3CN[C@H](C(=O)N(C)C)C3)[C@H](C)[C@H]12	inactive	inactive	inactive	inactive	inactive	inactive	inactive	inactive	inactive	
O=c1c(-c2ccc(O)cc2)coc2cc(O)ccc12	inactive	inactive		inactive	inactive	inactive	inactive			
Oc1c(Cl)cc(Cl)c(Cl)c1Cl	inactive		inactive	inactive		inactive	inactive	17 µM (active)		
CC(=O)[C@@]1(O)CC[C@H]2[C@@H]3CCC4=CC(=O)CC[C@]4(C)[C@H]3CC[C@@]21C	inactive	inactive	inactive	inactive	inactive					
CC#C[C@]1(O)CC[C@H]2[C@@H]3CCC4=CC(=O)CCC4=C3[C@@H](c3ccc(N(C)C)cc3)C[C@@]21C	inactive		inactive	inactive		inactive				inactive
CCCCC(CC)C(=O)OCCOCCOCCOC(=O)C(CC)CCCC (stereo unspecified)	inactive	inactive	inactive	inactive	inactive	inactive	inactive	inactive	inactive	
CN(CCOc1ccc(CC2SC(=O)NC2=O)cc1)c1ccccn1 (stereo unspecified)	inactive	inactive	inactive	inactive	inactive				21.6 µM (active) and inactive	inactive
CN(C)c1ccc(C(=N)c2ccc(N(C)C)cc2)cc1	23.4 µM (active)	23.6 µM (active)	inactive	inactive	inactive		inactive			
Cc1cc(NS(=O)(=O)c2ccc(N)cc2)no1	inactive	inactive	inactive	inactive	inactive	inactive			inactive	
CCCCCCCCCCCCN	inactive		inactive and 24.3 µM (active)	inactive and 43.6 µM (active)			inactive		inactive	inactive
Cc1cc(Cc2ccc(N)c(C)c2)ccc1N	inactive	inactive	inactive	inactive	inactive				inactive	
CS(=O)(=O)Nc1ccc([N+](=O)[O-])cc1Oc1ccccc1	inactive	inactive	inactive	inactive	inactive	inactive				inactive
O=C1N=C(O)CN1/N=C/c1ccc(-c2ccc([N+](=O)[O-])cc2)o1	inactive and 48.6 µM (active)	inactive	inactive	inactive	inactive	inactive			inactive	
CC(C)(C)C(=O)C1C(=O)c2ccccc2C1=O		inactive	inactive	inactive	inactive					
C=C(C)C(=O)OCCCCCC	inactive	inactive	inactive	inactive	inactive	inactive	inactive		inactive	
OCCOCCOCCOCCO	inactive	inactive	inactive	inactive	inactive	inactive			inactive	inactive
